PubChem BioAssay (NCATS)
Results filed as inconclusive are left out. Entries that show only a call come without a potency. Active and inactive are the calls of the source. The call rests on the fitted dose curve; in most records, active means well fitted inhibition curve with a large enough effect; inconclusive means small, poorly fitted or top-dose-only effect; inactive means flat fitted curve, though single readings scatter.

The molecules below were run against Phospholipid hydroperoxide glutathione peroxidase GPX4 (Homo sapiens) (UniProt P36969) (assay: Primary qHTS Assay for Inhibitors of Recombinant Selenoprotein Glutathione Peroxidase 4 (GPX4) (AID 1845192; further: nearly all actives have a fitted effect of over 65% in size)). Details: recombinant GPX4, GR-coupled NADPH fluorescence, 15 min; series mostly up to 50 µM.
Chain of Phospholipid hydroperoxide glutathione peroxidase GPX4 (Homo sapiens) (P36969 whole entry, looked up): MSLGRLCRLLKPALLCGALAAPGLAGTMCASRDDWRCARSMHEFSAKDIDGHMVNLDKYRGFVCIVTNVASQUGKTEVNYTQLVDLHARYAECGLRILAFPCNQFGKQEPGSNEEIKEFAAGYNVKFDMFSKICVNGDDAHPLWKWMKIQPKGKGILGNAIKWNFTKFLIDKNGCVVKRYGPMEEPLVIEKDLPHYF
How it was run: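 GR-coupled readout: 100 nM GR, 1 mM GSH, 0.5 mM NADPH; NADPH fluorescence (ex 340/em 450 nm) read at t=0 and after 15 min RT. GPX4 200 nM, preincubated 30 min with compound; substrate 0.5 mM CHP.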
With `CCOP(=O)(OCC)C(C)NC(=O)N(CCCl)N=O` (stereo not drawn) the Potency was “inactive”. For `CCCCCCCCCCCCCCCC[N+](C)(C)C`, the Potency was “inactive”. For `COc1ccc(C(=O)c2c(C)n(CCN3CCOCC3)c3cc(I)ccc23)cc1`, the Potency was “inactive”. With `N=c1c2c(-c3ccccc3)c(-c3ccccc3)n(Cc3ccccc3)c2ncn1C1CCC(O)CC1` (stereo not drawn) the Potency was “inactive”. For `Clc1ccccc1C(c1ccccc1)(c1ccccc1)n1cccn1`, the Potency was “inactive”. For `C[C@]12CC[C@@H]3[C@@H](CCC4=CC(=O)CC[C@@H]43)[C@@H]1CC[C@@H]2OC(=O)CCc1ccccc1`, the Potency was “inactive”. For `CN(C)[C@@H]1C(=O)C(C(N)=O)=C(O)[C@@]2(O)C(=O)C3=C(O)c4c(O)cccc4[C@@](C)(O)[C@H]3[C@H](O)[C@@H]12`, the Potency was “inactive”. For `CC(C)(O)C(=O)Nc1ccc([N+](=O)[O-])c(C(F)(F)F)c1`, the Potency was “inactive”. In the case of `NC(CP(=O)(O)O)C(=O)O` (stereo not drawn), the Potency is reported as “inactive”. For `NC1=NC(=O)N2CC12` (stereo not drawn), the Potency was “inactive”. With `CN(C)NC(=O)CCC(=O)O` the Potency was “inactive”. `CN[C@@H]1Cc2cccc3[nH]c(=O)n(c23)C1` was tested, and the Potency was “inactive”. In the case of `CSCC[C@@H](NC(=O)[C@@H](Cc1ccccc1)NC(=O)CNC(=O)CNC(=O)[C@@H](N)Cc1ccc(O)cc1)C(=O)O`, the Potency is reported as “inactive”.
